# This is part of a sample that, as a whole, favours compounds with a hit. Of some 83,000 tested, about 20% had one in any assay.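 Plates (96-well) were seeded with cells, treated with compound at one concentration, and incubated for 48 hours before percent growth was determined.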 A number with no mark means an inactive call. Activity calls are given as the source filed them. Rule for the calls: active = growth percent below 10; inactive = the rest.
# Legend:
# Assay in all cases: NCI-60 one-dose screen, 48 h (100 = growth as untreated, 0 = no growth, -100 = all killed)
# Details in all cases: 10 µM unless noted
# RPMI-8226 leukemia = test system: RPMI-8226 leukemia
# OVCAR-8 ovarian = test system: OVCAR-8 ovarian
# OVCAR-5 ovarian = test system: OVCAR-5 ovarian
# OVCAR-4 ovarian = test system: OVCAR-4 ovarian
# SK-OV-3 ovarian = test system: SK-OV-3 ovarian
# IGROV1 ovarian = test system: IGROV1 ovarian
# OVCAR-3 ovarian = test system: OVCAR-3 ovarian
# HS 578T breast = test system: HS 578T breast
# NCI/ADR-RES ovarian = test system: NCI/ADR-RES ovarian
# T-47D breast = test system: T-47D breast
Compound,growth (RPMI-8226 leukemia),growth (OVCAR-8 ovarian),growth (OVCAR-5 ovarian),growth (OVCAR-4 ovarian),growth (SK-OV-3 ovarian),growth (IGROV1 ovarian),growth (OVCAR-3 ovarian),growth (HS 578T breast),growth (NCI/ADR-RES ovarian),growth (T-47D breast)
COc1cc(-c2cn(-c3ccc(Cl)c(Cl)c3)c(=O)[nH]2)cc(OC)c1OC,99.3%,95.1%,87.6%,98.9%,88.3%,136%,99.5%,95.3%,95.5%,90.1%
O=S(=O)(Nc1nccs1)c1ccc(Nc2nc(-c3ccncc3)cs2)cc1,99.3%,121%,117%,115%,108%,84.1%,118%,96.8%,122%,105%
CC(=O)c1c(OCC#N)ccc2c(C)cc(=O)oc12,80%,124%,114%,107%,110%,116%,120%,106%,118%,97.9%
CCOC(=O)CC[C@H](NC(=O)c1ccc(NC)c2ccccc12)C(=O)OCC,91.2%,94.7%,101%,104%,92.8%,105%,102%,105%,104%,93.8%
CCOc1ccccc1C(=O)/C=C/c1cc2ccccc2[nH]c1=O,-12.1% (active),7.43% (active),5.93% (active),32.3%,18.8%,1.32% (active),-30.7% (active),60.1%,-4.24% (active),4.65% (active)
C=C1C(=O)O[C@H]2[C@H]1CC/C(COC(=O)n1ccnc1)=C\CC[C@@]1(C)O[C@@H]21,85.3%,99.8%,117%,103%,102%,77.7%,57%,99.2%,102%,78.2%
N#Cc1c(NC(=O)c2cccs2)[n+]([O-])c2cc(C(F)(F)F)ccc2[n+]1[O-],95.5%,95.4%,111%,94.1%,97.2%,-54.2% (active),81.9%,84.5%,107%,90.2%
O=C1c2ccccc2C(=O)c2c1oc1c2c(=O)[nH]c2ccccc21,62.7%,35.6%,102%,-5.49% (active),104%,55.1%,-14.8% (active),88.3%,40.8%,22.5%
COc1ccc2[nH]c(=O)c(/C=C/C(=O)c3ccccc3OC)cc2c1,5.61% (active),1.18% (active),12.1%,50.8%,6.12% (active),14.5%,8.25% (active),8.33% (active),10.4%,-2.02% (active)
COC(=O)c1nc(-c2ccccc2)oc1S(=O)(=O)n1nc(-c2ccccc2)cc1N,57.1%,75.8%,93.5%,107%,106%,73.6%,68.3%,101%,99%,49.5%
Cc1cc(C)c2nc(Nc3nc(C)c(C)c(=O)[nH]3)nc(C)c2c1,-17.1% (active),15.5%,48.8%,20.8%,7.87% (active),9.55% (active),5.78% (active),21.2%,40.8%,18.9%
CCCCc1nc(Cl)c(C2CC(c3ccc(Cl)cc3)=NN2c2cc(Cl)cc(Cl)c2)[nH]1 (stereo not given),90.9%,68.5%,94.2%,63.5%,92.4%,71.1%,65.9%,59.6%,78.8%,75%
CCCCn1c2cc(OCc3cn(-c4ccc(Cl)cc4)nn3)ccc2c2ccnc(C)c21,-34.3% (active),29.7%,39.5%,18.2%,52.9%,39.3%,30.1%,54.2%,28%,22.2%
COc1ccc2nc3nc4ccc[nH]c4cc3c2c1,82.9%,96.6%,115%,92.2%,89%,69.6%,91.8%,92.5%,96.1%,38.3%
C#Cc1ccccc1NC(=O)c1sc2nc3c(cc2c1N)CCCCCC3,56.4%,75.7%,93.1%,-19% (active),36.9%,74.5%,30.9%,8.22% (active),67.4%,49.7%
N#CCNc1ccc(C(=O)O)cc1,102%,102%,120%,117%,105%,103%,110%,105%,105%,99.2%
Cc1c(C(=O)Nc2nc3ccccc3[nH]2)cnn1-c1ccccn1,95.6%,98.3%,108%,105%,104%,114%,112%,112%,106%,101%
COc1cc(NC(=O)c2cc(O)c(C/C=C(\C)CCC=C(C)C)c(O)c2)cc2c1O[C@]1(C)CC[C@@H](O)C(C)(C)[C@H]1C2,-30% (active),23.5%,44.9%,29.6%,26.9%,20%,-12.1% (active),18.4%,65%,18%
Cc1cccc(C)c1NCc1nnc(-c2ccc(O)cc2)o1,95.5%,107%,95.5%,99%,114%,99.9%,99.4%,-4.35% (active),96.8%,91.5%
O=[N+]([O-])c1ccc(Oc2ccc(-c3ccccc3)cc2)cc1,75.2%,92.1%,99.2%,69.6%,92.6%,85.3%,99.3%,93.2%,91.8%,60.6%
O=S(=O)(O)c1ccc(N=NSc2ccc3ccccc3c2)cc1,91.7%,108%,106%,101%,112%,93.2%,98.6%,98.7%,96.4%,82.2%
C=C1C(=O)O[C@H]2[C@H]1CC/C(COC(=O)NCc1nc3ccccc3[nH]1)=C\CC[C@@]1(C)O[C@@H]21,34.7%,93.6%,130%,82.7%,101%,62.7%,22%,102%,99.4%,43.4%
CC(C)(C#N)c1cc(F)cc(C(=O)Nc2cc(Nc3ncccc3-c3ncnc4nc[nH]c34)ccc2F)c1,23.7%,41.1%,37%,70.3%,63.7%,15.4%,55.2%,39.9%,37.1%,42.8%
C1=CC2=CC=C3C=CC=C4C(c5nc6c7ccccc7c7ccccc7c6[nH]5)=CC(=C1)C2C34 (stereo not given),89.5%,97.7%,115%,119%,93.9%,86.8%,93.4%,93.9%,92.9%,60%
CN1C(=O)c2cc(Cl)nc3c(NC(=O)c4cccc(Cl)c4)c(Cl)c(NC(=O)c4cccc(Cl)c4)c1c23,38.4%,2.78% (active),88.7%,-22.7% (active),86.4%,-66.2% (active),-52.7% (active),-12.3% (active),27.5%,22.1%
CN1CCN(S(=O)(=O)O[C@@H]2C(=O)N(c3cc4c5ccccc5ccc4c4ccccc34)[C@H]2c2ccc(F)cn2)CC1,79.7%,85.7%,108%,99.1%,97.9%,87.8%,88.4%,84.1%,92.2%,78.9%
NC(=O)CN1C(=O)c2ccccc2C1=O,105%,103%,102%,110%,106%,105%,106%,104%,102%,89.9%

# Reference: PubChem BioAssay (NCI)
